This is an account of results in the OligoGym collection.
Also: reference of the scale not given here.

The target of the first test is STAP2. The test is described as follows: pooled miR-30 sensor sort-seq; sequence = guide strand. Particulars: shRNA.
In turn, TAGAAAGCTCTCATAGTAGTGT showed a sensor-assay potency score (higher = more potent) of 0.706.

TTCCACGTAGCCTAGCACCTTC yielded a sensor-assay potency score (higher = more potent) of -0.0469.

For the sequence TAGTTCTCTTCCTGGTTCGGTA, the sensor-assay potency score (higher = more potent) is -0.765.

In turn, TTCTTCTCTAGAAAGCTCTCAT displayed a sensor-assay potency score (higher = more potent) of -0.00657.

TACCTTGAACTTGATCTCCTGA: the sensor-assay potency score (higher = more potent) was 0.355.

Take TTGAGCTTCTCCACGTGCTGGA: the sensor-assay potency score (higher = more potent) came to 0.441.

As for TAGAGGAAGCCACATCTTGGTT, the sensor-assay potency score (higher = more potent) was -1.31.

With TCTCATAGTAGTGTGAAGGCAG, the sensor-assay potency score (higher = more potent) came to 0.0304.

The next test deals with STARD13. Described as above. Particulars: shRNA.
Sequence ATGAACTTTGGAACTGACCATG had a sensor-assay potency score (higher = more potent) of -1.26.

Sequence TTGCTGAATACTTTGAGGCAGG yielded a sensor-assay potency score (higher = more potent) of -0.948.

In turn, TGACCTTTCAGGTCTATCCTGC gave a sensor-assay potency score (higher = more potent) of 0.102.

Regarding TATTTCTTCTGTATGACTCGTG, the sensor-assay potency score (higher = more potent) was found to be 0.941.

The sequence TTAGTCGTCTGCAAAGAGGTTC had a sensor-assay potency score (higher = more potent) of -0.341.

In turn, TTTGTAGTCGGGAACTTTCATC had a sensor-assay potency score (higher = more potent) of -0.697.

TAGTCGGGAACTTTCATCCTCT showed a sensor-assay potency score (higher = more potent) of 0.0488.

TTGTCATAGATACTGACTCGGC registered a sensor-assay potency score (higher = more potent) of -0.87.

The sequence TTGTAGTCTGATCAAATCGCAA showed a sensor-assay potency score (higher = more potent) of -1.15.

Turning to TTGTTCAACGTATTTAGTCGTC, the sensor-assay potency score (higher = more potent) is -0.155.

Consider TATAACTGAGCGTATTGCGGGA, for which the sensor-assay potency score (higher = more potent) is -0.462.

In turn, TTGAATTTTAGTCACTAGCTGA yielded a sensor-assay potency score (higher = more potent) of -0.1.

The target of the next test is STARD3NL. The description is as above. Particulars: shRNA.
The sequence TTGAAATCCAGGAACCACGTCT showed a sensor-assay potency score (higher = more potent) of 0.74.

As for TTTGCTAGTAAAAAGGCACTGG, the sensor-assay potency score (higher = more potent) is 0.563.

With TTAGCTGTTCAATAAAGCCAGC, the sensor-assay potency score (higher = more potent) is -0.902.

Take TAAATAAATCTTTATTAGCTGT: the sensor-assay potency score (higher = more potent) was -0.476.

The sequence TGAAGCATCCTGAACTATCAGG showed a sensor-assay potency score (higher = more potent) of -0.809.

TTTAACTCTATTATCCACAGTA: the sensor-assay potency score (higher = more potent) was 0.804.

In the case of TTGATTAGGAATACAGCACAAG, the sensor-assay potency score (higher = more potent) is -0.839.

As to TTTAAATCGAAAAACTGCCAGA, the sensor-assay potency score (higher = more potent) was -0.348.

For the sequence TACTTCAATATATTAAGTCTTT, the sensor-assay potency score (higher = more potent) is -0.927.

TATTACAATAAATAAATCTTTA: the sensor-assay potency score (higher = more potent) is -1.13.

In turn, TTCAACTTTACTGTCGACAGGG had a sensor-assay potency score (higher = more potent) of 0.68.

Take TTTCTTCTTCTGCTTCTTGAGG: the sensor-assay potency score (higher = more potent) was -0.759.

The next test deals with STARD3. The description is as above. Particulars: shRNA.
On to TTCATTATTCTTCTCAAACTTC, for which the sensor-assay potency score (higher = more potent) is -0.376.

The sequence TTGTTCCACAGCACCATCCTCT showed a sensor-assay potency score (higher = more potent) of -0.73.

With TTGACAATGAGGAATGCACTGG, the sensor-assay potency score (higher = more potent) is 0.205.

TGTGTTGGTATTCAGTTCGATG: the sensor-assay potency score (higher = more potent) is -1.58.

Consider TTCAGGATAAACGTCTTGCCGT, for which the sensor-assay potency score (higher = more potent) was -0.566.

Sequence TTCCACAGCACCATCCTCTCGG showed a sensor-assay potency score (higher = more potent) of 0.506.

The sequence TAGGACTTTGAAGTCAAGGAAC came in with a sensor-assay potency score (higher = more potent) of -1.37.

Consider TTTTCTTCCCAGCAACTTCTTC, for which the sensor-assay potency score (higher = more potent) is -1.04.
